Screening results as filed in PubChem.
NR3A LBD binder = NR3A (human) ligand-binding domain modulation; NR3A LBD differential scanning fluorimetry, Tm shift; 0% = protein alone, 100% = glycine-bound protein; Tm shift relative to glycine control, % at 25 µM; hit rate 2.5% among 340,000;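 active = melting temperature shift of at least 10% of the positive control shift, at one fixed dose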
Vif inh = inhibitors of HIV Vif; hit rate 0.35% among 340,000; HEK293T cells, Vif self-association by quenched fluorescence, imaging, 24 h; AID 602346; inhibition, % at 7.49 µM; in the data active = inhibition above about 50%, passing the limit was not always enough; inconclusive = no clear call, values can overlap the other calls; inactive = below about 31%
NadD block = blocks S. aureus nicotinate mononucleotide adenylyltransferase | inhibition, % at 20 µM | purified NadD enzyme, colorimetric absorbance read-out | hit rate 0.78% among 360,000; in the data active = inhibition above about 26%
SKN-1 block = C. elegans SKN-1 inhibition | inhibition, % at 21.8 µM | AID 624304 | hit rate 0.49% among 360,000 | C. elegans VP596 Pgst-4::GFP/RFP ratio, acrylamide-induced, 24 h;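 active = interference check ratio from 0.5 to 1.5 plus GFP to RFP signal ratio inhibition reaching or exceeding a fixed threshold, cut at about 30% in these data, passing the limit was not always enough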
esBAF inh = inhibitors of esBAF chromatin remodeling in mouse ES cells; Bmi1-luciferase knock-in reporter, 24 h; 100% = twice the neutral-well signal; reporter increase, % at 12.5 µM; AID 602393; hit rate 2% among 350,000; in the data active = activation above about 40%; inconclusive = no clear call, values can overlap the other calls;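 note: a rise in the Bmi1 reporter signal indicates esBAF inhibition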
SMARCA2 act = activators of SMARCA2 function | MG213 cells, MMTV-luciferase reporter, dexamethasone, overnight | activation, % at 9.1 µM | hit rate 1% among 370,000; in the data active = activation above about 7.8%
Hits are given with their value; i = inactive; ? = inconclusive; nt = not tested or not shown. Hits are enriched below; roughly 5.2% of the tested compounds scored in any of these assays.

SMILES | NR3A LBD binder | Vif inh | NadD block | SKN-1 block | esBAF inh | SMARCA2 act
Cc1noc(C)c1NC(=O)N[C@H]1C=C[C@@H](CC(=O)N2CCCCC2)O[C@H]1CO | nt | nt | nt | nt | i | nt
CCN(CC)CCNC(C(=O)Nc1cc(C(F)(F)F)ccc1Cl)c1ccccc1 (stereo not given) | i | i | i | i | nt | i
Cc1c([N+](=O)[O-])c(C(=O)Nc2ccc3c(c2)OCCO3)nn1C | 10 | i | i | i | nt | i
CCOc1ccccc1NC(=O)Cn1c(=O)oc2ccccc21 | i | i | i | i | i | i
O=C(NNC(=S)NC(=O)c1ccco1)c1ccc(NC(=O)c2ccccc2)cc1 | i | i | i | i | i | i
CC(C)S(=O)(=O)c1nsc2nc(=O)c(/C=C3\C=Nc4ccccc43)c(N)n12 | 23.4 | i | i | i | i | i
Nc1c(-c2cccc([N+](=O)[O-])c2)nc2ccccn12 | i | i | i | i | 59.0 | i
Nc1ccc(Br)cc1-c1nc2ccccc2[nH]c1=O | i | nt | i | i | nt | i
C/C(=N/NC(=O)c1ccc(Cl)s1)c1ccc(NC(=O)COc2ccc(Cl)cc2)cc1 | i | nt | i | i | i | i
Cn1c(C(=O)NC2CCCCC2)cc2sccc21 | i | i | i | i | 43 | i
CCCCN1C(=O)C(=O)N(CC(=O)Nc2sc(CC)cc2C(=O)OCC)C1=O | 12.8 | i | i | i | i | i
Cc1nn(-c2ccccc2)c2sc(C(=O)N3CCCCC3)cc12 | i | i | i | i | 45 | nt
CN(C)C(=O)[C@@H]1[C@@H](CO)[C@@H]2Cn3c(ccc(-c4ccccc4)c3=O)[C@H]1N2Cc1ccccn1 | nt | nt | nt | nt | i | nt
O=C(CCCCC(=O)NN=Cc1ccccc1O)NN=Cc1ccccc1O | 35 | i | i | i | nt | i
CC1CCN(c2ccc(C(=O)NCCc3ccccc3)cn2)CC1 | i | i | i | i | 50 | i
C=CCn1c(C)cc(C(=O)Cn2nc(C(=O)O)c3ccccc3c2=O)c1C | i | i | i | i | i | 7.9
CC(C)NC(=O)NCC[C@@H]1CC[C@@H](NC(=O)c2ccc(F)cc2)[C@@H](CO)O1 | nt | nt | nt | nt | i | nt
COc1cccc(N2CCN(S(=O)(=O)c3cc4c(cc3C)N(C)CCO4)CC2)c1 | i | 76.2 | i | i | i | i
CCCCCCc1cc2cc(C(=O)NCc3ccccc3)c(=N)oc2cc1O | i | i | 31.3 | i | i | i
C[C@@H]1CCCCO[C@@H](CN(C)C(=O)Nc2ccc3c(c2)OCO3)[C@@H](C)CN([C@@H](C)CO)C(=O)c2cc(NC(=O)Nc3ccccc3)ccc2O1 | nt | nt | nt | nt | i | nt
O=C(C[C@@H]1CC[C@H](NC(=O)C2CCC2)[C@H](CO)O1)NCC1CC1 | nt | nt | nt | nt | i | nt
CC(=O)Nc1cccc(C)c1 | i | i | i | i | i | i
CC(=O)N1CCN(c2ccc(NCc3cccc4ccccc34)cc2)CC1 | i | i | i | i | i | i
COC(=O)C1SCC2C(=O)N(Cc3cccc(C)c3)CC(=O)N21 (stereo not given) | i | 128 | i | i | nt | i
c1csc(CNc2ccc3c(c2)OCCO3)c1 | i | nt | i | i | nt | i
SMILES | NR3A LBD binder | Vif inh | NadD block | SKN-1 block | esBAF inh | SMARCA2 act
COc1ccc(CNC(C)C(=O)Nc2ccc3ccccc3c2)cc1OC (stereo not given) | i | i | i | 50.8 | nt | i
Cc1ccc(C(=O)Nc2ccc3c(c2)CCC3)o1 | i | i | i | i | i | i
CCNC(=S)N1CCn2c(nc3ccccc32)C1 | 12 | nt | i | i | i | i
FC(F)Oc1ccc(NC(=S)NC23CC4CC(CC(C4)C2)C3)cc1 | 11.6 | i | i | i | 50.4 | i
Cc1cc(C(=O)N2CCN(c3ccc([N+](=O)[O-])cc3)CC2)c(C)o1 | i | i | i | i | nt | i
O=C(Nc1ccc(S(=O)(=O)Nc2cnc3ccccc3n2)cc1)c1ccc(Cl)cc1Cl | i | i | i | i | nt | i
CCC(=O)Nc1ccc2c(c1)C(=O)N(C)[C@@H]1CC[C@@H](CC(=O)N[C@H](C)c3ccccc3)O[C@@H]1CO2 | nt | nt | nt | nt | i | nt
Cc1ccc(S(=O)(=O)N(C)C[C@H]2OCCCC[C@H](C)Oc3ccc(NC(=O)c4ccccc4)cc3C(=O)N([C@@H](C)CO)C[C@@H]2C)cc1 | nt | nt | nt | nt | i | nt
c1ccc(-n2ncc3c(NCCN4CCOCC4)ncnc32)cc1 | i | i | i | i | 46.9 | i
Cc1ccc(OCc2nc(-c3ccccc3)no2)c(C)c1 | i | i | i | i | 64 | i
C[C@@H]1CN([C@H](C)CO)C(=O)c2cc(NS(=O)(=O)c3cccs3)ccc2O[C@H]1CN(C)S(=O)(=O)c1cccs1 | nt | nt | nt | nt | i | nt
COc1cccc(Nc2nc(NCC3CCCO3)c3ccccc3n2)c1 (stereo not given) | i | i | i | 37.1 | i | i
Cc1ccccc1Nc1nc(Nc2ccccc2C)nc(SC2=NCCS2)n1 | i | i | i | i | i | i
COc1cccc(NC(=O)CN(C)C(=O)c2oc3c(ccc4ccccc43)c2C)c1 | 16.8 | i | i | i | i | i
CC(C)=CCc1c(O)cc2oc3c(CC=C(C)C)c(O)c(O)c(CC=C(C)C)c3c(=O)c2c1O | i | i | i | i | i | i
C[C@@H]1CN([C@@H](C)CO)C(=O)Cc2cc(NS(=O)(=O)c3cccs3)ccc2O[C@H]1CN(C)Cc1ccc(C(F)(F)F)cc1 | nt | nt | nt | nt | i | nt
Cc1cc(C(=O)N2CCc3ccccc3C2)no1 | i | nt | i | i | i | i
COc1ccc(NC(=O)COc2cccnc2[N+](=O)[O-])cc1OC | i | i | i | i | i | i
C[C@@H]1CN([C@@H](C)CO)C(=O)Cc2cc(NS(=O)(=O)c3ccccc3)ccc2O[C@@H]1CN(C)Cc1ccc2c(c1)OCO2 | nt | nt | nt | nt | i | nt
C[C@H](CO)N1C[C@H](C)[C@H](CN(C)C(=O)NC2CCCCC2)OCCCC[C@H](C)Oc2ccc(NC(=O)NC3CCCCC3)cc2C1=O | nt | nt | nt | nt | i | nt
CCN(CC(=O)Nc1ccc2c(c1)OCCO2)C(=O)/C=C/c1cccc(Br)c1 | i | i | i | i | 63.3 | i
CCN1C(=O)/C(=C/N(C)c2ccccc2)OC1=S | i | i | i | 36 | i | i
Cc1ccccc1-n1c(C)nnc1SCc1nc2ccccc2s1 | i | i | i | i | 69 | i
Cc1ccc2c(c1)c1c3n2CCN(C(=O)CCl)C3CCC1 (stereo not given) | i | i | i | i | i | i
CCC(=O)Nc1cccc(-c2cn3cccc(C)c3n2)c1 | 15 | i | i | i | nt | i
OC[C@H]1[C@H](c2ccc(C#CC3(O)CCCC3)cc2)[C@@H]2CN(Cc3cncnc3)CCCCN12 | nt | nt | nt | nt | i | nt
NC(=O)NC(CCC(=O)O)C(=O)O (stereo not given) | i | 65.1 | i | i | i | i
COC(=O)c1cc2ccsc2n1Cc1ccccc1F | 17 | i | i | i | i | i
